Measurements from PubChem BioAssay (NCI).
About 83,000 compounds went through this panel and 20% of them were active in at least one assay; those are over-represented in the sample as a whole.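 In brief: 96-well plates, 48 h treatment, single concentration, percent growth endpoint.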 Calls of active or inactive are those of the source. Rule for the calls: active = growth percent below 10; inactive = the rest.

Columns and labels:
Experiment in all cases: NCI-60 one-dose screen, 48 h (100 = growth as untreated, 0 = no growth, -100 = all killed)
Details in all cases: 10 µM unless noted
[1] = test system: DU-145 prostate
[2] = test system: K-562 leukemia
[3] = test system: MALME-3M melanoma
[4] = test system: MDA-MB-231 breast
[5] = test system: RXF 393 renal
[6] = test system: SF-268 CNS
[7] = test system: SF-295 CNS
[8] = test system: SF-539 CNS
[9] = test system: UACC-257 melanoma
[10] = test system: M14 melanoma
[11] = test system: HCT-15 colon
[12] = test system: HT29 colon
[13] = test system: SNB-75 CNS
[14] = test system: SNB-19 CNS
[15] = test system: U251 CNS
[16] = test system: PC-3 prostate
[17] = test system: SK-MEL-5 melanoma
[18] = test system: UACC-62 melanoma
[19] = test system: LOX IMVI melanoma
[20] = test system: SK-MEL-28 melanoma

Measured: growth

C=C1C(=O)O[C@H]2[C@H]1CC/C(COC(=O)NCc1ccc(Cn3c(=O)sn(-c4ccc(C#N)cc4)c3=O)cc1)=C\CC[C@@]1(C)O[C@@H]21
active: [1] 8.56%
inactive: [2] 20.4% | [3] 56.9% | [4] 48.6% | [5] 52.7% | [6] 75.1% | [7] 102% | [8] 61.2% | [9] 69.4% | [10] 68.8% | [11] 87.8% | [12] 48.2% | [13] 80.3% | [14] 88.5% | [15] 81.2% | [16] 71.6% | [17] 89.5% | [18] 69.3% | [19] 65.9% | [20] 87.2%

Cc1ccc(/C=C/C(=O)c2cccc(OCCCOc3cccc(C(=O)/C=C/c4ccc(C)cc4)c3)c2)cc1
inactive: [1] 88.9% | [2] 52.9% | [3] 98.8% | [4] 86.8% | [5] 85.7% | [6] 79.6% | [7] 77.4% | [8] 83.8% | [9] 96.4% | [10] 73.4% | [11] 64.4% | [12] 51.5% | [13] 70.2% | [14] 77.2% | [15] 41% | [16] 72.2% | [17] 90.2% | [18] 62.9% | [19] 25.5% | [20] 97.7%

CNC(C)[C@H]1CCC2C3CC=C4C(=O)[C@@H](NC(=O)C=C(C)C)CC[C@]4(C)C3CC[C@@]21C (stereo not given in full)
inactive: [1] 52.9% | [13] 22.5% | [14] 53.4% | [15] 18.2%
active: [2] -62.1% | [3] -52.2% | [4] -12.4% | [5] -59% | [6] -15.7% | [7] -8.38% | [8] -92.5% | [9] -30.8% | [10] -53.7% | [11] -54.1% | [12] -52% | [16] 6.67% | [17] -89.8% | [18] -67.2% | [19] -54% | [20] -86.1%

CC/C=C\CCC/C=C1/C(=O)C=C[C@@H]1C/C=C\CCCC(=O)OC
active: [2] 0.856% | [10] 1.66% | [11] 4.07% | [12] -1.77% | [17] -32% | [18] -14.2% | [19] -70.8%
inactive: [1] 60.4% | [3] 34.1% | [4] 15.3% | [5] 96.4% | [6] 31% | [7] 74.2% | [8] 95.4% | [9] 69.7% | [13] 82.7% | [14] 50.2% | [15] 19.7% | [16] 32.8% | [20] 61.3%

CC1(C)NCCC[C@]2(C)[C@H]3CC[C@H]4[C@H]5[C@H](C(=O)/C=C/c6cccnc6)CCC[C@]5(CO)CC[C@@]4(C)[C@]3(C)CC[C@@H]12
inactive: [1] 66.6% | [3] 85.7% | [4] 67.4% | [5] 66.2% | [6] 72.9% | [7] 84.3% | [8] 81.4% | [9] 86.5% | [10] 85.8% | [11] 33.5% | [13] 75.8% | [14] 72.2% | [15] 11% | [16] 59.4% | [17] 87% | [18] 96.7% | [19] 13% | [20] 93.6%
active: [2] -3.12% | [12] 3.84%

Cc1ccc(-c2nc(-c3cn(C)c4ncccc34)cs2)cc1
active: [1] -56.4% [100 µM] | [3] -40% [100 µM] | [4] -14.6% [100 µM] | [5] -37.8% [100 µM] | [6] 2.72% [100 µM] | [7] -42.2% [100 µM] | [8] -79% [100 µM] | [9] -7.24% [100 µM] | [10] -63.7% [100 µM] | [11] -18% [100 µM] | [12] -68.1% [100 µM] | [13] -40.2% [100 µM] | [14] -21.1% [100 µM] | [15] -7.83% [100 µM] | [16] -20.6% [100 µM] | [17] -84.9% [100 µM] | [18] -50.3% [100 µM] | [19] -41% [100 µM] | [20] -19.7% [100 µM]
inactive: [2] 10.3% [100 µM]

Cc1cccc(N2CCC(=O)NC2=S)c1
inactive: [1] 116% | [2] 112% | [3] 95.9% | [4] 89.9% | [5] 115% | [6] 99.4% | [7] 103% | [8] 96.7% | [9] 105% | [10] 97.3% | [11] 107% | [12] 113% | [13] 92.5% | [14] 99.4% | [15] 104% | [16] 98.3% | [17] 101% | [18] 96.4% | [19] 97.2% | [20] 110%

CC1CCN(C(=O)CCCl)c2ccccc21 (stereo not given)
inactive: [1] 113% | [2] 147% | [3] 121% | [4] 85.4% | [5] 123% | [6] 99.7% | [7] 160% | [8] 126% | [9] 94.2% | [10] 95.4% | [11] 102% | [12] 102% | [13] 87.9% | [14] 96.7% | [15] 102% | [16] 103% | [17] 104% | [18] 89.7% | [19] 91% | [20] 109%

O=C(Nc1ncc(Cc2cc(C(F)(F)F)ccc2Cl)s1)c1cccs1
inactive: [1] 72.7% | [2] 10.7% | [3] 50.7% | [4] 77.8% | [5] 42.7% | [6] 63.9% | [7] 41% | [8] 79.7% | [9] 73.3% | [10] 49.3% | [11] 21.9% | [12] 18.6% | [13] 72% | [14] 65% | [15] 42.5% | [16] 50.1% | [17] 37.7% | [18] 46.1% | [19] 58.8% | [20] 67.5%

O=C(CC(=O)Nc1cccc(C(=O)O)c1)Nc1cccc(C(=O)O)c1
inactive: [1] 121% | [2] 111% | [3] 104% | [4] 104% | [5] 111% | [6] 104% | [7] 106% | [8] 90.5% | [9] 97.7% | [10] 96.6% | [11] 106% | [12] 97.6% | [13] 73.3% | [14] 102% | [15] 104% | [16] 92.5% | [17] 100% | [18] 94.6% | [19] 103% | [20] 100%

O=C(Cc1ccc(/C=C/C(=O)c2ncc[nH]2)cc1)Nc1cc(C(F)(F)F)cc(C(F)(F)F)c1
inactive: [1] 86.2% | [2] 18.9% | [3] 92.1% | [4] 92.6% | [5] 67.8% | [6] 88.2% | [7] 93.7% | [8] 73.7% | [9] 100% | [10] 89.6% | [11] 62.4% | [12] 26.3% | [13] 79% | [14] 77.3% | [15] 38.5% | [16] 85.3% | [17] 93.1% | [18] 80.9% | [19] 34.5% | [20] 104%

O=C(CN1CCCCCC1)Nc1nc2ccc(NCc3ccc(Cl)cc3)cc2s1
inactive: [1] 101% | [2] 87.9% | [3] 98.1% | [4] 97.3% | [5] 99.2% | [6] 99.9% | [7] 95.9% | [8] 94.8% | [9] 100% | [10] 99.3% | [11] 99.2% | [12] 95.7% | [13] 94.2% | [14] 95.8% | [15] 95.8% | [16] 84.3% | [17] 98.4% | [18] 88.5% | [19] 96.7% | [20] 104%

Fc1ccc2[nH]cc(-c3nc(-c4c[nH]c5ccncc45)cs3)c2c1
active: [1] -0.992% | [2] -41.7% | [3] -85.3% | [4] -59.8% | [5] -84.6% | [6] -31.5% | [7] -74.1% | [8] -92.6% | [9] -67.8% | [10] -66.4% | [11] -50% | [12] -62.9% | [13] -31.6% | [14] -48.4% | [15] -81.8% | [16] 7.43% | [17] -94.6% | [18] -75.3% | [19] -92.3% | [20] -92.1%

O=C(Cn1nnc2ccccc21)N/N=C/c1c[nH]c2ccccc12
inactive: [1] 81% | [2] 15.2% | [3] 61% | [4] 52% | [5] 66.5% | [6] 57.5% | [7] 44.3% | [8] 51.9% | [9] 65.3% | [10] 19.7% | [11] 33.3% | [12] 13.1% | [13] 33.5% | [14] 41.3% | [15] 39.5% | [16] 61.7% | [17] 28.4% | [18] 23% | [19] 46.1% | [20] 72.5%

Cc1ccc(NC(=O)Cn2c(Br)nc3c2c(=O)n(C)c(=O)n3C)cc1
inactive: [1] 44.1% | [2] 51.6% | [6] 56.1% | [9] 62.2% | [10] 43.1% | [11] 45.8% | [12] 55.2% | [14] 50.7% | [16] 30.3% | [17] 25.6% | [18] 45.5% | [20] 52%
active: [3] -36% | [4] -19.2% | [5] -3.2% | [7] 0.92% | [8] 1.55% | [13] 5.65% | [15] 4.05% | [19] -9.57%
